In PubChem BioAssay:
Several values for one entry are separate records, joined by “and”; a condition that tells them apart may be missing. Equal values may be shown once. Activity calls are given as the source filed them.

How the values were obtained:
[1] = target: Albumin (Bos taurus) (UniProt P02769); test: bovine serum albumin binders on microarray, profiling panel, artefact control for SMM control protein annotation, biochemical, small-molecule microarray, Alexa647 label, 635/667 nm fluorescence (AID 1118); conditions: BSA-A647 binding, fluorescence 635 nm, higher = more signal;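 further: score merges 667 nm emission intensity and signal-to-noise per printed compound spot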
Chain of Albumin (Bos taurus) (P02769 whole entry, looked up): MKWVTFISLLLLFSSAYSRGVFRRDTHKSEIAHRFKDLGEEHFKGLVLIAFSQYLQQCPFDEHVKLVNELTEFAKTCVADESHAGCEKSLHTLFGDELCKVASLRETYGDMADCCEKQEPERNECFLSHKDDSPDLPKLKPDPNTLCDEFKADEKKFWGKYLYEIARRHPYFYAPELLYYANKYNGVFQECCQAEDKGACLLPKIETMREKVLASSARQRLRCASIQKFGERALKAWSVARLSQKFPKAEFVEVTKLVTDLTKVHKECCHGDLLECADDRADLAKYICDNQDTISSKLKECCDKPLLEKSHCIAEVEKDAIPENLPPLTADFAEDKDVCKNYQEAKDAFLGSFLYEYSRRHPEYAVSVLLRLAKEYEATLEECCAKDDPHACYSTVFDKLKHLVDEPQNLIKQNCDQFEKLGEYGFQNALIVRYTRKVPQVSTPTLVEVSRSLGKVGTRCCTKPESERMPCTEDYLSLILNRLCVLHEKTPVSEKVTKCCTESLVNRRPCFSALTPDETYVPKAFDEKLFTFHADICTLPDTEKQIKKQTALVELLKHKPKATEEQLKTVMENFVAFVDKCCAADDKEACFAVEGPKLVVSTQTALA

[2] = small-molecule microarray binders of probe aXIP, primary screen, biochemical, NeuroSMM set, 635/667 nm fluorescence (AID 1119); conditions: higher = more signal, called active from +8 up or from −8 down;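 further: probe is the protein aXip251-270 applied at 1 µg/mL to compound-printed slides; binding of probe to printed compounds measured as 667 nm fluorescence plus signal to noise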
[3] = small-molecule binders of probe aNOTCH3, primary screen, biochemical, small-molecule microarray, 635/667 nm fluorescence (AID 1120); conditions: higher = more signal;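 further: probe is a biotin-tagged antibody raised against NOTCH3 rather than NOTCH3 protein; score merges spot fluorescence near 667 nm with spot signal to noise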
[4] = small-molecule binders of probe aNOTCH2, primary screen, biochemical, small-molecule microarray, 635/667 nm fluorescence (AID 1121); conditions: higher = more signal;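 further: score merges feature fluorescence read at 667 nm with its signal to noise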
[5] = target: Carbonic anhydrase 2 (Homo sapiens) (UniProt P00918); test: CAII small-molecule binders, profiling panel, biochemical, small-molecule microarray, Alexa647-labelled CAII (AID 1122); conditions: CAII-A647 binding fluorescence, higher = more signal
[6] = COS7 lysate on small-molecule microarray, probe aHis, 635 nm (AID 1123); conditions: COS7 cell lysate, fluorescence, higher = more signal;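 further: z-score combines 667nm fluorescence intensity with signal-to-noise per printed compound spot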
[7] = compound binding in COS7 lysate, probe aLAP1, primary screen, cell lysate, small-molecule microarray (AID 1124); conditions: probe aLAP1, fluorescence, higher = more signal;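 further: lysate comes from COS7 cells expressing LAP1 and is applied at 0.3 µg/mL; score merges spot fluorescence near 667 nm with signal-to-noise over triplicate slides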
[8] = test system: Sam68 (KHDRBS1); test: Sam68 small-molecule binders, primary screen, biochemical, small-molecule microarray, 635 nm fluorescence (AID 1125); conditions: small-molecule microarray binding, higher = more signal;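 further: score merges 667 nm channel intensity with signal to noise over triplicate slides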
[9] = test system: Chordin-like protein 2 (CHRDL2); test: CHRDL2 small-molecule binders, primary screen, biochemical, small-molecule microarray, 635 nm fluorescence (AID 1126); conditions: small-molecule microarray binding, fluorescence 635 nm; higher = more signal;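 further: printed compound slides probed with Chrdl2 protein at 4 µg/mL for 1 h at 4 C; score merges 667 nm emission intensity with signal to noise over three replicate slides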
[10] = target: Concanavalin-A (Canavalia ensiformis) (UniProt P02866); test: ConA small-molecule binders, primary screen, artefact control for SMM control protein annotation, biochemical, small-molecule microarray, Alexa647 label, 635 nm (AID 1127); conditions: ConA-A647 binding fluorescence, higher = more signal;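 further: z combines 667 nm emission intensity with signal-to-noise across three replicate slides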
Chain of Concanavalin-A (Canavalia ensiformis) (P02866 whole entry, looked up): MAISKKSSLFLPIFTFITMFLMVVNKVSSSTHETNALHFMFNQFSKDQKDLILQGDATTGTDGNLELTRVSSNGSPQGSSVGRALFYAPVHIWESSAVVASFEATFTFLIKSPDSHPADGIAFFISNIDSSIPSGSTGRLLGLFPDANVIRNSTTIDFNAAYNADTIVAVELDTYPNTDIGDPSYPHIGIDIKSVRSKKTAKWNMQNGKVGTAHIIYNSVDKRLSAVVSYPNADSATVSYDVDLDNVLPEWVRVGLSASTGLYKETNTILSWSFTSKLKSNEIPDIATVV

Row | Structure (SMILES) | composite z-score [1] | composite Z-score [2] | composite z-score [3] | composite z-score [4] | composite z-score [5] | composite z-score [6] | composite z-score [7] | composite z-score [8] | composite z-score [9] | composite z-score [10]
1 | COc1ccc(-c2ccc3c(n2)CCCN3CC(O)CN2CCCc3nc(-c4ccc(Br)cc4)ccc32)cc1 (stereo not given) | 0.479 and 0.259 | 1.48 (inactive) and 2.85 (inactive) | 0.448 and 0.392 | -0.0125 and -0.0349 | 0.491 and 0.44 | -0.0214 and 0.91 | 0.984 and 0.29 | 0.764 and 0.301 | 0.708 and 0.919 | 0.677 and 0.632
2 | CC(CO)N1C(=O)[C@@H]2C3C(=O)OCCC=C[C@H]3OC23C=CCN(CCN2CCOCC2)C(=O)[C@@H]13 (stereo not given in full) | 0.417 and -0.264 | 0.102 (inactive) and -0.135 (inactive) | -0.225 and 0.604 | -0.113 and -0.147 | 0.819 and 0.787 | -0.144 and 2.41 | -0.657 and 0.721 | -0.495 and 1.14 | -0.184 and -0.565 | 0.116 and 0.686
3 | COC(=O)C1=C2N(Cc3ccccc3)C(C)=C(C(=O)OC)[C@@H](c3ccccc3)N2C(=O)[C@](O)(C(=O)OC)C1 | 0.514 and -0.0136 | 0.606 (inactive) and 0.656 (inactive) | 0.0349 and -0.063 | -0.171 and -0.0476 | 0.416 and -0.0902 | 0.877 and -0.0061 | -0.109 and 0.809 | 0.776 and 0.133 | 0.392 and 0.77 | 0.712 and -0.0245
4 | CO[C@@H]1COC(=O)CC=C[C@H](C)COC(=O)[C@H](C)NC(=O)CC=C[C@H]1C | -1.02 | 0.332 (inactive) | -0.1 | -0.164 | -0.427 | -0.448 | -0.235 | 0.548 | 1.06 | 0.161
5 | CO[C@H]1COC(=O)[C@H](C)NC(=O)CC=C[C@@H](C)[C@H](OC)COC(=O)CC=C[C@@H]1C | -0.956 | 0.536 (inactive) | -0.0716 | -0.161 | -0.719 | -0.705 | -0.796 | -0.25 | 1.49 | -1.85
6 | CO[C@H]1COC(=O)CC=C[C@@H](C)COC(=O)[C@@H](OCc2ccccc2)C=C[C@@H]1C | -0.853 | 0.528 (inactive) | -0.307 | -0.179 | -0.297 | -0.173 | 0.106 | -0.239 | 1.23 | -1.64
7 | CCCC[C@@H]1CN2[C@H](c3ccc(Br)cc3)[C@@H](C)CC[C@H]2C(=O)O1 | -0.102 and -0.193 | -0.0662 (inactive) and -0.0677 (inactive) | -0.17 and -0.0888 | -0.14 and -0.0316 | -0.199 and -0.139 | -0.263 and 0.0681 | 0.43 and 0.159 | -0.32 and 0.277 | 0.204 and 0.111 | 0.404 and -0.854
8 | Cc1ccc(S(=O)(=O)N[C@@H]2COC(=O)CC=C[C@@H](C)[C@@H]3C=C[C@H](O)[C@@H](COC(=O)CC=C[C@H]2C)O3)cc1 | -0.311 and -0.304 | -0.842 (inactive) and -0.0662 (inactive) | 0.0426 and -0.161 | -0.14 and -0.124 | -0.0023 and 0.221 | -0.348 and 0.043 | 0.0386 and 0.26 | -0.132 and 0.293 | 0.711 and 0.396 | -0.6 and 0.152
9 | CCOC(=O)C[C@H]1[C@H](OC(=O)c2ccccc2-c2ccccc2)[C@@H](NC(=O)Cc2ccc(OC)cc2)c2cc(OCCCO)ccc2N1C(=O)c1ccc2ccccc2n1 | 0.0759 and 0.46 | -0.252 (inactive) and -0.128 (inactive) | -0.0347 and -0.0608 | -0.14 and 0.0777 | -0.156 and 0.0959 | 0.411 and 1.57 | -0.264 and 0.286 | -0.636 and 0.641 | -0.0194 and -0.181 | 0.0022 and 0.662
10 | C=CCN(C(=O)C(c1cccs1)N(C(=O)/C=C\C(=O)O)c1ccc(CCO)cc1)c1ccc(OC)cc1 (stereo not given) | 0.254 and -1.1 | -0.16 (inactive) and -0.902 (inactive) | -0.299 and -0.451 | -0.164 and -0.19 | 0.89 and -0.733 | -0.416 and -1.29 | -1.17 and 0.112 | -1.79 and -2.22 | -1.65 and -3.12 | -1.33 and -2.24
11 | COC(=O)C1=C(C)N(Cc2ccccc2)[C@]23O[C@](C(=O)OC)(C(=O)N2[C@@H]1c1ccccc1)[C@H]1C(=O)N(c2ccccc2)C(=O)[C@H]13 | 0.692 and 0.614 | -0.119 (inactive) and -0.275 (inactive) | 0.121 and 0.024 | 0.0793 and -0.0321 | 0.306 and 0.428 | 1.05 and -0.39 | 0.294 and 0.526 | 0.682 and 0.308 | 0.223 and 0.523 | 0.838 and 0.0089
12 | C=CCN(Cc1ccccc1)C(=O)C1N(CCCCCCO)C(=O)C2C(C(=O)O)C3C=CC21O3 (stereo not given) | -0.198 and 0.768 | -0.461 (inactive) and -0.2 (inactive) | -0.541 and -0.445 | -0.14 and -0.154 | 0.812 and 0.904 | -0.376 and -0.155 | -0.694 and -0.332 | -0.442 and -1.97 | -3.18 and -2.25 | -0.588 and -2.21
13 | Cc1cc2c(nc1C)CCCN2CC(O)CN1CCCc2nc(-c3ccc(Br)cc3)ccc21 (stereo not given) | -0.473 and 0.163 | 2.2 (inactive) and 4.49 (inactive) | 0.569 and 0.969 | 0.174 and 0.519 | 0.492 and 0.401 | 0.531 and 1.25 | 0.741 and 0.489 | 1.29 | 0.955 and 1.08 | 0.975 and 1.03
14 | CCOC(=O)NN=C1C[C@@H](O)[C@@H](O)[C@@H]2[C@@H]3C(=O)N(Cc4ccccc4)C(=O)[C@@H]3CC[C@@H]12 | -0.0904 | 0.182 (inactive) | -0.166 | -0.135 | -0.0916 | -0.381 | 0.0195 | 0.254 | 0.772 | 0.42
